Screens as filed in PubChem.
Mtb FBA inh – inhibitors of M. tuberculosis fructose-bisphosphate aldolase | P9WQA3 | purified M. tuberculosis FBA, fluorescence read-out | inhibition, % at 1 µM | 360,000 compounds, 2.3% hits; in the data active = inhibition above about 27%;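 note: 0% = vehicle and 100% = reference inhibitor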
BoNT F protease – blocks Botulinum neurotoxin F light chain protease | Multiplex microsphere protease cleavage assay, flow cytometry | 360,000 compounds, 0.22% hits | inhibition, % at 10 µM; in the data active = inhibition above about 35%, passing the limit was not always enough; inconclusive = no clear call, values can overlap the other calls; note: plate controls were buffer without enzyme for full effect and enzyme alone for no effect
Autofluor counter – counter-screen for toxin protease inhibitors: compound fluorescence; compound autofluorescence counterscreen, microsphere flow cytometry; stronger effect = higher value; fluorescence intensity (concentration not given with the values); 360,000 compounds, 3.1% hits; in the data active = fluorescence intensity above about 16000; inconclusive = no clear call, values can overlap the other calls
BoNT-A LC inh2 – BoNT A light chain protease inhibition; 360,000 compounds, 0.17% hits; AID 588499; multiplex microsphere protease substrate cleavage, flow cytometry; inhibition, % at 10 µM; note: plate controls were buffer without enzyme for full effect and enzyme alone for no effect
GDH-TPI inh – GDH-TPI coupled enzyme inhibition counter-screen; GDH-TPI coupled enzyme counterscreen, NADH absorbance; inhibition, % at 4.8 µM; 360,000 compounds, 1.2% hits; AID 588335; in the data active = inhibition above about 30%;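 note: 0% = DMSO wells and 100% = wells lacking the enzyme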
Anthrax LF inh2 – inhibitors of Bacillus anthracis lethal factor protease | P15917 | multiplex microsphere protease cleavage assay, LF | inhibition, % at 10 µM | 360,000 compounds, 0.12% hits; note: plate controls were buffer without enzyme for full effect and enzyme alone for no effect
Target sequence (P15917 whole entry, looked up): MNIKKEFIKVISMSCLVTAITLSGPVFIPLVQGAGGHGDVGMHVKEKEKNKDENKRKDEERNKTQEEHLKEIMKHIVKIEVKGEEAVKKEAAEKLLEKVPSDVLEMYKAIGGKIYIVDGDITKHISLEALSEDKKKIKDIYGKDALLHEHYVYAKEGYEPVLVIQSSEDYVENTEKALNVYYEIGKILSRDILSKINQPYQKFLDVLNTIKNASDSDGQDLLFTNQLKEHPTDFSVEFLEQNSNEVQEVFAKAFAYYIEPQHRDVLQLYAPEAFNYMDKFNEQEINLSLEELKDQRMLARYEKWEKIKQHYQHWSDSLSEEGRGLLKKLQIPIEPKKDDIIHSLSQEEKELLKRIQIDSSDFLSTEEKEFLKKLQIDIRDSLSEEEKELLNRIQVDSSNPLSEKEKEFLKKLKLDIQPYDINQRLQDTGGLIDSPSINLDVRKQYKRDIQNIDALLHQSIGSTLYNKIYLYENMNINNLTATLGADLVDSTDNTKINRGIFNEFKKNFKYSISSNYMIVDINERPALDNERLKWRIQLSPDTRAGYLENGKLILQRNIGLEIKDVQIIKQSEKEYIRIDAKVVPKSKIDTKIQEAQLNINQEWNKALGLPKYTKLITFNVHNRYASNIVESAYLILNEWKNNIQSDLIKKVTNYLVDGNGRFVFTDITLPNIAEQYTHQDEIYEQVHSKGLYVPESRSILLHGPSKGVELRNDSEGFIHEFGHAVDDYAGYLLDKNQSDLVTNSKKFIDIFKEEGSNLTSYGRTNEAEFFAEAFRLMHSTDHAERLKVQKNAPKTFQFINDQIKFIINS
An asterisk follows results filed as active. Shown are actives, neighbours in structure and some others; about 6.6% of the full set was active somewhere. Cut-off read from the data, not from the text of the source, unless noted: active = inhibition above about 30%; inconclusive = no clear call, values can overlap the other calls; inactive = below that.

What do the screens show for `Cc1cccc(N2CCN(C(=O)CSCc3c(C)noc3C)CC2)c1C`?
Mtb FBA inh: -6; BoNT F protease: -2; Autofluor counter: 23925*; BoNT-A LC inh2: 0; GDH-TPI inh: -10; Anthrax LF inh2: 1

What do the screens show for `COC(CSc1nc(N)c2c3c(sc2n1)CN(C)CC3)OC`?
Mtb FBA inh: 181*; BoNT F protease: -26; Autofluor counter: 3607; BoNT-A LC inh2: 3; GDH-TPI inh: 36*; Anthrax LF inh2: 14

What do the screens show for `Cc1oc2cc3oc(=O)c(CCC(=O)N4C[C@H]5C[C@@H](C4)c4cccc(=O)n4C5)c(C)c3cc2c1C`?
Mtb FBA inh: 21; BoNT F protease: -5; Autofluor counter: 4323; BoNT-A LC inh2: 0; GDH-TPI inh: 25; Anthrax LF inh2: -2

What do the screens show for `COc1ccc(C(=O)NCc2nnc(SC)n2Cc2ccccc2)cc1`?
Mtb FBA inh: -2; BoNT F protease: -3; Autofluor counter: 3318; BoNT-A LC inh2: 0; GDH-TPI inh: -2; Anthrax LF inh2: -1

How did COc1ccc(C(=O)C2CCCN(Cc3cccc4c3OCO4)C2)cc1OC (stereo unspecified) do in these assays?
Mtb FBA inh: 1; BoNT F protease: -1; Autofluor counter: 2640; BoNT-A LC inh2: 0; GDH-TPI inh: 2; Anthrax LF inh2: 1

What do the screens show for `CC(C)(C)S(=O)N1Cc2cc(C(=O)N[C@@H]3CCN(Cc4ccccc4)C3)nc(-c3cccc(-c4cc5ccccc5o4)c3)c2[C@@H]1CCO` (stereo partly specified)?
Mtb FBA inh: 0; BoNT F protease: -11; Autofluor counter: 6483; BoNT-A LC inh2: 0; Anthrax LF inh2: -4

How did O=C(CN1CCOCC1)Nc1cccc(Cl)c1Cl do in these assays?
Mtb FBA inh: 0; BoNT F protease: -9; Autofluor counter: 23826*; BoNT-A LC inh2: inconclusive; GDH-TPI inh: 16; Anthrax LF inh2: 1

What do the screens show for `COc1ccc(OC)c(/C=N/NC(=O)C(=O)N/N=C/c2cc(OC)ccc2OC)c1`?
Mtb FBA inh: 2; BoNT F protease: -9; Autofluor counter: 4053; BoNT-A LC inh2: 1; GDH-TPI inh: 13; Anthrax LF inh2: 20

Results for COc1ccc(C2CC(=O)N3CN(Cc4ccco4)CSC3=C2C#N)cc1 (stereo unspecified) ?
Mtb FBA inh: 0; BoNT F protease: 2; Autofluor counter: 20177*; BoNT-A LC inh2: inconclusive; GDH-TPI inh: -1; Anthrax LF inh2: 1

What do the screens show for `COc1ccc(CN=CC2=C(O)CC(C)(C)CC2=O)cc1`?
Mtb FBA inh: 3; BoNT F protease: -4; Autofluor counter: 24658*; BoNT-A LC inh2: -2; GDH-TPI inh: 1; Anthrax LF inh2: -2

What do the screens show for `O=C(/C=C\Nc1ccc(Br)cc1)c1cccnc1`?
Mtb FBA inh: -6; BoNT F protease: -2; Autofluor counter: 2310; BoNT-A LC inh2: 0; GDH-TPI inh: 35*; Anthrax LF inh2: 2

What do the screens show for `Cc1[nH]c2ccccc2c1C(=O)COC(=O)c1c(-c2c(F)cccc2Cl)noc1C`?
Mtb FBA inh: -4; BoNT F protease: 0; Autofluor counter: 2214; BoNT-A LC inh2: 0; GDH-TPI inh: -12; Anthrax LF inh2: 0

What do the screens show for `COc1cc(/C=N/Nc2ccc(C(F)(F)F)cn2)ccc1O`?
Mtb FBA inh: -1; BoNT F protease: -3; Autofluor counter: 4421; BoNT-A LC inh2: -1; GDH-TPI inh: 22; Anthrax LF inh2: -4

Results for CC(=O)c1ccc(-n2c(CCC(=O)O)ccc2-c2ccc(Br)cc2)cc1 ?
Mtb FBA inh: 0; BoNT F protease: 14; Autofluor counter: 3292; BoNT-A LC inh2: 1; GDH-TPI inh: -9; Anthrax LF inh2: 14

What do the screens show for `O=C(NCc1ccccn1)c1cccs1`?
Mtb FBA inh: 0; BoNT F protease: -4; Autofluor counter: 17079*; BoNT-A LC inh2: inconclusive; GDH-TPI inh: 18; Anthrax LF inh2: -1

What do the screens show for `N=c1oc2ccc3ccccc3c2cc1-c1nnc2n1CCCCC2`?
Mtb FBA inh: active; BoNT F protease: 5; Autofluor counter: 9634; BoNT-A LC inh2: 1; GDH-TPI inh: 18; Anthrax LF inh2: -3

What do the screens show for `CCC(C)NC(=O)c1ccccc1C(=O)NC(C)CC` (stereo unspecified)?
Mtb FBA inh: 0; BoNT F protease: -6; Autofluor counter: 24599*; BoNT-A LC inh2: -4; GDH-TPI inh: 2; Anthrax LF inh2: -3

Results for COc1ccc(OC)c(-c2nnc3n2N=C(c2ccc(OC)c(OC4CCCC4)c2)CS3)c1 ?
Mtb FBA inh: 5; BoNT F protease: -3; Autofluor counter: 2893; BoNT-A LC inh2: -1; GDH-TPI inh: 32*; Anthrax LF inh2: 4

Results for O=C(N[C@@H](Cc1ccccc1)C(=O)OCc1ccccc1)c1nc[nH]c1C(=O)NCc1ccccc1 ?
Mtb FBA inh: -1; BoNT F protease: -5; Autofluor counter: 2945; BoNT-A LC inh2: 0; GDH-TPI inh: 15; Anthrax LF inh2: 1

How did Cc1nc(CC(=O)c2c(C)cc(O)cc2O)cs1 do in these assays?
Mtb FBA inh: 0; BoNT F protease: -11; Autofluor counter: 12406; BoNT-A LC inh2: 0; GDH-TPI inh: 37*; Anthrax LF inh2: -4

How did COc1ccc2cc(C(=O)N/N=C/c3sc4ccccc4c3O)ccc2c1 do in these assays?
Mtb FBA inh: -2; BoNT F protease: -10; Autofluor counter: 2973; BoNT-A LC inh2: 34*; GDH-TPI inh: 18; Anthrax LF inh2: 9

Results for O=C(O)C(Oc1ccc2ccccc2c1)c1ccccc1 (stereo unspecified) ?
Mtb FBA inh: 3; BoNT F protease: -3; Autofluor counter: 3826; BoNT-A LC inh2: 4; GDH-TPI inh: -5; Anthrax LF inh2: 8

Results for COCCNc1ncnc2c1[nH]c1ccccc12 ?
Mtb FBA inh: 23; BoNT F protease: inconclusive; Autofluor counter: 3880; BoNT-A LC inh2: -2; GDH-TPI inh: -5; Anthrax LF inh2: -3

How did CCN1CCN(c2nc3c(C)cccn3c(=O)c2/C=C(\C#N)C(=O)NCCCOC)CC1 do in these assays?
Mtb FBA inh: 143*; BoNT F protease: 8; Autofluor counter: 4081; BoNT-A LC inh2: 0; GDH-TPI inh: -5; Anthrax LF inh2: 0

What do the screens show for `O=[N+]([O-])c1ccc(Nc2nc(N/N=C\c3ccc4c(c3)OCO4)nc(N3CCCCC3)n2)cc1`?
Mtb FBA inh: -1; BoNT F protease: -2; Autofluor counter: 8888; BoNT-A LC inh2: 0; GDH-TPI inh: 35*; Anthrax LF inh2: -4

How did Cc1ccc(C(=O)Nc2ccccc2-c2ccccc2)o1 do in these assays?
Mtb FBA inh: 3; BoNT F protease: -7; Autofluor counter: 2864; BoNT-A LC inh2: 0; GDH-TPI inh: 4; Anthrax LF inh2: -2

Results for Cc1ccc(C(=O)Nc2ccc(S(=O)(=O)NCc3ccco3)cc2)cc1 ?
Mtb FBA inh: -2; BoNT F protease: 4; Autofluor counter: 21876*; BoNT-A LC inh2: 2; GDH-TPI inh: 16; Anthrax LF inh2: 3

Results for Cn1ccnc1COc1ccc(C=O)cc1 ?
Mtb FBA inh: -6; BoNT F protease: 0; Autofluor counter: 3739; BoNT-A LC inh2: 0; GDH-TPI inh: -6; Anthrax LF inh2: -4

Results for O=[N+]([O-])c1cc(-n2cnnn2)c(O)c([N+](=O)[O-])c1 ?
Mtb FBA inh: -3; BoNT F protease: -7; Autofluor counter: 5260; BoNT-A LC inh2: 2; GDH-TPI inh: 31*; Anthrax LF inh2: -6
